Among the data in PubChem BioAssay (Tox21) are activity change, positive = activation values, retold here.

Values without a mark were called inactive. The source made the active and inactive calls. Calls come from the whole dose curve.
% is set by controls: 0 for no effect and ±100 for the full control effect.

This experiment in a line: qHTS assay to identify small molecule agonists of the estrogen related receptor (ERR) signaling pathway from Tox21 library (AID 1224849). Note: nearly all actives have a fitted effect of over 15% in size. The following applies: ERR reporter cell line, ONE-Glo luciferase, 18 h; at 92.4 µM (top of the series) unless noted. The essentials:
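Agonist signal is luciferase luminescence from an ERR reporter cell line treated 18 h at 37 C with DMSO-dissolved compounds, read 30 min after ONE-Glo addition at room temperature.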
A general note: Quantitative high-throughput screening tests each substance at several concentrations.
Take `CCC1(CO)COCOC1`: the activity change, positive = activation was 7.78%.

As to `O=[N+]([O-])c1cc(C2CCCCC2)c(O)c([N+](=O)[O-])c1`, the activity change, positive = activation is -69.4%.

With `CN1CCCC(n2nc(Cc3ccc(Cl)cc3)c3ccccc3c2=O)CC1` (centres undefined), the activity change, positive = activation is -15.1% [at 42.5 µM].

With `Oc1c(I)cc(I)c2cccnc12`, the activity change, positive = activation was -8.8% [at 42.5 µM].

Turning to `CCOC(=O)c1ccc(I)cc1`, the activity change, positive = activation was -4.74%.

Regarding `Cc1cc(O)ccc1O`, the activity change, positive = activation is -73.6% (active).

With `c1csc(SSc2cccs2)c1`, the activity change, positive = activation is -56.7%.

On to `O=C1c2ccccc2C(=O)c2c(O)c(O)cc(O)c21`, for which the activity change, positive = activation is -7.48%.

For the compound `CCOC(=O)/C=C/C(=O)OCC`, the activity change, positive = activation was 6.14%.

In the case of `CCCCCCCC/C=C\CCCCCCCCO`, the activity change, positive = activation is 4.79%.

As to `O=C1Cc2cc(Cl)ccc2N1`, the activity change, positive = activation was 0.547% [at 42.5 µM].

As to `CC(=O)OCCN(CCOC(C)=O)c1ccc(N=Nc2ccc([N+](=O)[O-])cc2C#N)cc1`, the activity change, positive = activation was -46.9%.

`O=c1[nH]c2ccc(Cl)cc2o1`: the activity change, positive = activation was 4.04%.

Consider `CCC(C)COC(C)=O` (centres undefined), for which the activity change, positive = activation was 1.45%.

As for `C=C(C)[C@@H]1CCC2=CCC[C@@H](C)[C@]2(C)C1`, the activity change, positive = activation is -7.47%.

Take `C[C@@H]1CN(CCCn2c3ccccc3c3ccccc32)C[C@H](C)N1`: the activity change, positive = activation was -72.9% [at 42.5 µM].

Take `CC1CC(OC(=O)C(O)c2ccccc2)CC(C)(C)N1C` (centres undefined): the activity change, positive = activation is -3.41% [at 42.5 µM].

As to `OCCN1CCN(CCCN2c3ccccc3Sc3ccc(Cl)cc32)CC1`, the activity change, positive = activation is -48% [at 42.5 µM].

In the case of `CCCCCC[C@@H](O)C/C=C\CCCCCCCC(=O)OCC(O)CO` (some centres undefined), the activity change, positive = activation was -2.03%.
